From the supplement of paper PMC11732987, “Enantioselective OTUD7B fragment discovery through chemoproteomics screening and high-throughput optimisation” (Communications Chemistry, 2025)

Columns and labels:
Assay in all cases: log2 ratio of Biotin-Ahx-Ub-VS probe labelling (fragment/DMSO); higher = less target engagement (more negative = stronger competition), active = hit call of the paper (q ≤ 0.05, log2 ratio ≤ -1)
Settings in all cases: compound concentration: 200 uM; treatment time: 3 h
[1] = target: T1, USP42 (UniProt Q9H9J4)
T1 sequence (whole entry): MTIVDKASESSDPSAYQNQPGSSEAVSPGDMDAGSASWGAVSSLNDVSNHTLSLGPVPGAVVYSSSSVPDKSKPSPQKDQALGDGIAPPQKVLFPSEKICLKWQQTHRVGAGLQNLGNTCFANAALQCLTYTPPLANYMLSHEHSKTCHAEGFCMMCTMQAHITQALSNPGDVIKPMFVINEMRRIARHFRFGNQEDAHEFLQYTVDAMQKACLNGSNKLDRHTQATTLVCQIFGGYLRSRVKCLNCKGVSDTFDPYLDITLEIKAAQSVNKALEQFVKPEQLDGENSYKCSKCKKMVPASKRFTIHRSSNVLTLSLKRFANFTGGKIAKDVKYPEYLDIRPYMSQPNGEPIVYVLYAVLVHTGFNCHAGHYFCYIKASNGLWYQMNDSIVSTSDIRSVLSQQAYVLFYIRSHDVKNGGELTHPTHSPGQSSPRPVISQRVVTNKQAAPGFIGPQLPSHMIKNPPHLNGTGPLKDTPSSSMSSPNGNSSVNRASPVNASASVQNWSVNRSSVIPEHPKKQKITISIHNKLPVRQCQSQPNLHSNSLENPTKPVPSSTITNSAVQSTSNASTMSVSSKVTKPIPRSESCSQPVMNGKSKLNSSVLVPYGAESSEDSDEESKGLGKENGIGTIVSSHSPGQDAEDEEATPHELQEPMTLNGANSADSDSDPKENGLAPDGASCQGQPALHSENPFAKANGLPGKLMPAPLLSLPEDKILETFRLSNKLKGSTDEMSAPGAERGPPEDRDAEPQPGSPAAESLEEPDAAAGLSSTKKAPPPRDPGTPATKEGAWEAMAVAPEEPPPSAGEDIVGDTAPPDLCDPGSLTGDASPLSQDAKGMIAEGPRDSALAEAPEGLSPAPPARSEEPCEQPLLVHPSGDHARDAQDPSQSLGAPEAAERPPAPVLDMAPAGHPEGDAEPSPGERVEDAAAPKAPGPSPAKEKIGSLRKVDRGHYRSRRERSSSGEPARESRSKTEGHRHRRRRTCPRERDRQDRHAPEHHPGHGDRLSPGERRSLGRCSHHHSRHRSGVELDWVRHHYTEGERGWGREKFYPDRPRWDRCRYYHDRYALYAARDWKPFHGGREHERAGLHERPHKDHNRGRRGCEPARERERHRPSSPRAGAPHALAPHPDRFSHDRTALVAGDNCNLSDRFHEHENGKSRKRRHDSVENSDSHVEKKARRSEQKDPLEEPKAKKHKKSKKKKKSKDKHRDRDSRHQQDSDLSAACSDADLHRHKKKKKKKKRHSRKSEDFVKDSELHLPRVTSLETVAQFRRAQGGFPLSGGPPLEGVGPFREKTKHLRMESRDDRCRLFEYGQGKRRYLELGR
Procedure, shortened: (§1)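 Fragment (200 µM) or vehicle was incubated for 3 h with triplicate HEK293T lysate samples of 495 µg, which were then treated with Biotin-Ahx-Ub-VS at 0.5 µM final for 1 h. Labelled DUBs were enriched on NeutrAvidin, digested with LysC and trypsin, and analysed by diaPASEF LC-MS/MS. Values are average log2 fragment/vehicle ratios from an unpaired t-test on global-median-normalised Spectronaut label-free quantities, using proteins with ≥2 unique peptides.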

[2] = target: USP46 (UniProt P62068)
Procedure, shortened: as §1

[3] = target: T2, USP47 (UniProt Q96K76)
T2 sequence (whole entry): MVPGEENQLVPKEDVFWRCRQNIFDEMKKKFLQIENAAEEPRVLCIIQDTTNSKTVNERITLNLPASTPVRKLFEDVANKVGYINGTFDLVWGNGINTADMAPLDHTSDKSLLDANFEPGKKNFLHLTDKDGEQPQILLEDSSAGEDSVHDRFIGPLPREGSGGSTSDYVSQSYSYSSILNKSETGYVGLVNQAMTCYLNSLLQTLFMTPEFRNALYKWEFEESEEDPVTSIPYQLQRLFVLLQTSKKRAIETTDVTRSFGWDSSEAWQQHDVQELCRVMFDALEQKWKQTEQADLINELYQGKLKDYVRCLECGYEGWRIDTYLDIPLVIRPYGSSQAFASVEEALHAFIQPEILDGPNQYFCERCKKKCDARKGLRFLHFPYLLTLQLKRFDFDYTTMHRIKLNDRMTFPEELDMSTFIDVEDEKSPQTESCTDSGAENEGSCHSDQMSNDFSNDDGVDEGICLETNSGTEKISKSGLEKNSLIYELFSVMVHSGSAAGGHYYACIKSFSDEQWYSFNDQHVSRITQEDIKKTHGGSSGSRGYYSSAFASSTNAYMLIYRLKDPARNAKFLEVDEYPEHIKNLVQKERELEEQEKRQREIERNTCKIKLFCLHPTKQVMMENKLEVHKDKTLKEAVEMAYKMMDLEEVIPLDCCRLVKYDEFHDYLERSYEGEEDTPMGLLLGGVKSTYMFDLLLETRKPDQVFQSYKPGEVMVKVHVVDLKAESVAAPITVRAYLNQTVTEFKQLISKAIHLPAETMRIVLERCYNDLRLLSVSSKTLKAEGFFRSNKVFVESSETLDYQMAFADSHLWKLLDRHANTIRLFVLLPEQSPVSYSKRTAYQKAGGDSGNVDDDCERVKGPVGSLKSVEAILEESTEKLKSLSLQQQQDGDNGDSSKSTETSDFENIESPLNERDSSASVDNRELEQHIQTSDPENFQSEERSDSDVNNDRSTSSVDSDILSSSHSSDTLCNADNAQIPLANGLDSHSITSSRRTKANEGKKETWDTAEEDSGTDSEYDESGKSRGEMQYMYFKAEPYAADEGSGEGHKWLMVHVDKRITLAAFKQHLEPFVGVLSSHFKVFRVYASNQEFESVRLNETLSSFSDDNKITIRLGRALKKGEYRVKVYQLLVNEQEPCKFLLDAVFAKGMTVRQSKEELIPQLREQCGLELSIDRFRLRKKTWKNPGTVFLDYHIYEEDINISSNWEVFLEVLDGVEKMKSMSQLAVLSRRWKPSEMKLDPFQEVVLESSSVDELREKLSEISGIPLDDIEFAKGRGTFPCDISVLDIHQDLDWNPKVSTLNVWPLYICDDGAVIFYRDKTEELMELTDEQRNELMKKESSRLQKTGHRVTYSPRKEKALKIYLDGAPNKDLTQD
Procedure, shortened: as §1

[4] = target: T3, USP48 (UniProt Q86UV5)
T3 sequence (whole entry): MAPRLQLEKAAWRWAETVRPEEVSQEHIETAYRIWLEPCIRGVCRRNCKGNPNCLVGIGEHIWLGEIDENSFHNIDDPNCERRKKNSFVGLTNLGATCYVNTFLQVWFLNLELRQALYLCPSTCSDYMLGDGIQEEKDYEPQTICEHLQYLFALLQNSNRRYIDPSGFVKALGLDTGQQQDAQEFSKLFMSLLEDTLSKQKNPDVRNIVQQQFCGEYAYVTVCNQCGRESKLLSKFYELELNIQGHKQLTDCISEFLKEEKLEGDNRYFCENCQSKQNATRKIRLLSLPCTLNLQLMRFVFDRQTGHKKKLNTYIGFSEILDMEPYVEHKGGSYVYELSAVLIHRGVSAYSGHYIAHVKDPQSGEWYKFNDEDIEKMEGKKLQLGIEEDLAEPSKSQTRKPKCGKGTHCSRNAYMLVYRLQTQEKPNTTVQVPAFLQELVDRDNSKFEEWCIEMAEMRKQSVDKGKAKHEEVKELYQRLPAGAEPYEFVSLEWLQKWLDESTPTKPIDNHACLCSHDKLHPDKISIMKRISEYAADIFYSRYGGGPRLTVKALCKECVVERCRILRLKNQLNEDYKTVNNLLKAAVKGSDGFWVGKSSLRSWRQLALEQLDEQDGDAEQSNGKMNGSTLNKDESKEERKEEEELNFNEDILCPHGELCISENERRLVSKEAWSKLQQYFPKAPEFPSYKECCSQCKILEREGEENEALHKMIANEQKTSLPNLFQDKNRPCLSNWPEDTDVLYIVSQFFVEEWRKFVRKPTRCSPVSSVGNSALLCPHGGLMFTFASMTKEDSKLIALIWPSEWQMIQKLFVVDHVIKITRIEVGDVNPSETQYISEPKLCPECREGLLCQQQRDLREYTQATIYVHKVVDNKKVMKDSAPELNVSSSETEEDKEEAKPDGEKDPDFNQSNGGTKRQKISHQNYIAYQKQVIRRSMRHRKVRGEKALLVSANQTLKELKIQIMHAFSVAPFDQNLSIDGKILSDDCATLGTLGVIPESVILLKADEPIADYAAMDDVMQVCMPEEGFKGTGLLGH
Procedure, shortened: as §1

[5] = target: T4, USP5 (UniProt P45974)
T4 sequence (whole entry): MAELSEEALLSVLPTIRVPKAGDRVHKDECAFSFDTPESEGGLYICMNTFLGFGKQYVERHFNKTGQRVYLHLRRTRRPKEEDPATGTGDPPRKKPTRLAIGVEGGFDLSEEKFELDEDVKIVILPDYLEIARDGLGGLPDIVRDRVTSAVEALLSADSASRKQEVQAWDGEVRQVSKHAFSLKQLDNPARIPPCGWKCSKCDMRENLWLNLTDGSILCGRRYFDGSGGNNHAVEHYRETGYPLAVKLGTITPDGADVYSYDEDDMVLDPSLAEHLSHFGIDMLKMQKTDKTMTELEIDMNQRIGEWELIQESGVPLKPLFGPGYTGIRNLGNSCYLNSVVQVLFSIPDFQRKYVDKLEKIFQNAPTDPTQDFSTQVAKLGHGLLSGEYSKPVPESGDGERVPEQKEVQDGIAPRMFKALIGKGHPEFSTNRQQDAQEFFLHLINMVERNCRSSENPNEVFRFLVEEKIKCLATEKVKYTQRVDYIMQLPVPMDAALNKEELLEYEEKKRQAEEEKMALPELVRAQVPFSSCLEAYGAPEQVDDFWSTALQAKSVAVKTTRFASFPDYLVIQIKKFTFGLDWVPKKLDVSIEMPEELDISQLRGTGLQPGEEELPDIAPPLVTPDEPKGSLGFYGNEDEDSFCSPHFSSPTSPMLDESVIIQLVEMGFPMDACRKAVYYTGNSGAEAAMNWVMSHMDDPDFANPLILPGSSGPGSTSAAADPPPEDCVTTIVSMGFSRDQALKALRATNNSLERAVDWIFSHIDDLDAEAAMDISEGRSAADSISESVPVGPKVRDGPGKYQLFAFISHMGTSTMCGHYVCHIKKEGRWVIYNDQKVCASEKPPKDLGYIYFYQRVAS
Procedure, shortened: as §1

[6] = target: USP54 (UniProt Q70EL1)
Procedure, shortened: as §1

[7] = target: USP7 (UniProt Q93009)
Procedure, shortened: as §1

[8] = target: T5, USP8 (UniProt P40818)
T5 sequence (whole entry): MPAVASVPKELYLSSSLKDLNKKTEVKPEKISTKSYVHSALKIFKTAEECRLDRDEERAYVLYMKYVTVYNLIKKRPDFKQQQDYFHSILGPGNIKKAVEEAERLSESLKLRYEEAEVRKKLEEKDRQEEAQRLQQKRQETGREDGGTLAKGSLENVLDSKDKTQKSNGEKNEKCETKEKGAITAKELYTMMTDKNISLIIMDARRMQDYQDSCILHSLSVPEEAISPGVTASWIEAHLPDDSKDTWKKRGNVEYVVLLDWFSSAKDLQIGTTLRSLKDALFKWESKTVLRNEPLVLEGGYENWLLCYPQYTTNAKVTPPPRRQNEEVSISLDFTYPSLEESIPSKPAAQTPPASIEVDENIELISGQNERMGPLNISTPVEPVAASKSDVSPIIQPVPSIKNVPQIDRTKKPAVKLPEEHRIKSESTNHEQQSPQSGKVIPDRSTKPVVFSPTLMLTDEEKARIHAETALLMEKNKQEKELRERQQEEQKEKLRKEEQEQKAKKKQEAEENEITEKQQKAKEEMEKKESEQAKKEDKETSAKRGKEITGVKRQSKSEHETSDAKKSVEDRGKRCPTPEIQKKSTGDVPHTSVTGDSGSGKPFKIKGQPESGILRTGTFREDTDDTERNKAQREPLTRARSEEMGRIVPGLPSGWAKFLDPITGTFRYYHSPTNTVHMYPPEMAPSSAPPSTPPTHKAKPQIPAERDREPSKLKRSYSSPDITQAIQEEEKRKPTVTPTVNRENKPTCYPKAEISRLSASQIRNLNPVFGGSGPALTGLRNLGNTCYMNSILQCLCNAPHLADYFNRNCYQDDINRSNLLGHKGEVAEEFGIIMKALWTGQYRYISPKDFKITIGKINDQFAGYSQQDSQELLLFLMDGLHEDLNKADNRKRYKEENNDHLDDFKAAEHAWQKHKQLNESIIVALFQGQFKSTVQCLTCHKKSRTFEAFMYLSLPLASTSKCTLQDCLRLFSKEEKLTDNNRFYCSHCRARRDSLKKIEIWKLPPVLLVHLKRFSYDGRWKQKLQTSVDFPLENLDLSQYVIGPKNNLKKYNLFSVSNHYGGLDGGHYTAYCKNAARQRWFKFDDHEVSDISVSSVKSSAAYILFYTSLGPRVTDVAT
Procedure, shortened: as §1

[9] = target: USP9X (UniProt Q93008)
Procedure, shortened: as §1

[10] = target: UniProt O00487
Procedure, shortened: as §1

Measured: log2 ratio of Biotin-Ahx-Ub-VS probe labelling

Chain of USP54 (Q70EL1 whole entry): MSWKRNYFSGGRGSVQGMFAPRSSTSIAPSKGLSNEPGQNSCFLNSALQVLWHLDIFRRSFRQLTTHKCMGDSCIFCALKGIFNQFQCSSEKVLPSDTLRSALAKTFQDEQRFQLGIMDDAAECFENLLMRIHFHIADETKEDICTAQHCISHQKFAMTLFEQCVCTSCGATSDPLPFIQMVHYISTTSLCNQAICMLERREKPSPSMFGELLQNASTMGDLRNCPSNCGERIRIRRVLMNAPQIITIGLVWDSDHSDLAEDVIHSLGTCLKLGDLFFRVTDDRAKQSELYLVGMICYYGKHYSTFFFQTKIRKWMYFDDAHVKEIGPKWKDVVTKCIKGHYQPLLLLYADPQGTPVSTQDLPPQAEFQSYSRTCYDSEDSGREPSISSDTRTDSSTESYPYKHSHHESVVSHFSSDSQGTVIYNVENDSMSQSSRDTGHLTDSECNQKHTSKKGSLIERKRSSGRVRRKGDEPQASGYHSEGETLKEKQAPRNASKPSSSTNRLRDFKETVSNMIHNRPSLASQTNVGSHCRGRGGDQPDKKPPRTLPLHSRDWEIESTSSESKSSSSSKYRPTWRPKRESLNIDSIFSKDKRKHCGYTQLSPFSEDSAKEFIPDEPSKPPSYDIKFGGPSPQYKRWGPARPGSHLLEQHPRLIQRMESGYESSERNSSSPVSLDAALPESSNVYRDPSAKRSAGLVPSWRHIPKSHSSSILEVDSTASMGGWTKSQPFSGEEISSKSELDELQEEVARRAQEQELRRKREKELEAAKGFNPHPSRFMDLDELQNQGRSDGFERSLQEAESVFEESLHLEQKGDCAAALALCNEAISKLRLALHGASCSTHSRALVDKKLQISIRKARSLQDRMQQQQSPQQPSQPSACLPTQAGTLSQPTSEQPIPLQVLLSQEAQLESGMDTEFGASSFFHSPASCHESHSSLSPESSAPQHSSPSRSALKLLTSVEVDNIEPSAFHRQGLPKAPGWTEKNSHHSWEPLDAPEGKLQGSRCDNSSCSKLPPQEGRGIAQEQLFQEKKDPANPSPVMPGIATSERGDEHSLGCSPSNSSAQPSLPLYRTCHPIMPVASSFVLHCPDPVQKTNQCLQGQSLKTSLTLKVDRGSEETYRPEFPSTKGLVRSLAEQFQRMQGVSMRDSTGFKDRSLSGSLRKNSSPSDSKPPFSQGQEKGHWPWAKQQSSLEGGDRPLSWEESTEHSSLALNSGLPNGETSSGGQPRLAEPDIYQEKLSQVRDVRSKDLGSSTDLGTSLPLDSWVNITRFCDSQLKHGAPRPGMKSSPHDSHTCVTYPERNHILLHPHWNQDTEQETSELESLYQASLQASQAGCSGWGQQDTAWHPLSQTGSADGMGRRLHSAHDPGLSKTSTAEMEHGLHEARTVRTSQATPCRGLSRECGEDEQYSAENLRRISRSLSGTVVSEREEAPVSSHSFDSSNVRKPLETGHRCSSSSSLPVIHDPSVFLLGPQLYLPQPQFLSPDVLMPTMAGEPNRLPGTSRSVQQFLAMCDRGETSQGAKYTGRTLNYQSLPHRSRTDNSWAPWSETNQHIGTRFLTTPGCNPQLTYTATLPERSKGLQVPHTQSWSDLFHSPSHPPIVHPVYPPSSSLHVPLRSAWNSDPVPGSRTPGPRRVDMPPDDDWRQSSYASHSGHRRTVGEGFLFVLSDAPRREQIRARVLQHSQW
Chain of UniProt O00487 (O00487 whole entry): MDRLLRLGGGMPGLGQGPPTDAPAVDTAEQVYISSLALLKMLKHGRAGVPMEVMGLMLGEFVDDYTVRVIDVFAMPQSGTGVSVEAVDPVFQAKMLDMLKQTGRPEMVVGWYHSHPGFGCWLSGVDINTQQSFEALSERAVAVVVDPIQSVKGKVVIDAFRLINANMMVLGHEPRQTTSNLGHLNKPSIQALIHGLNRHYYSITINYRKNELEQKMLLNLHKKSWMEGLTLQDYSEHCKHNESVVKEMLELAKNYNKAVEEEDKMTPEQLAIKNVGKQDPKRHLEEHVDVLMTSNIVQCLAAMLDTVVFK
Chain of USP9X (Q93008 whole entry): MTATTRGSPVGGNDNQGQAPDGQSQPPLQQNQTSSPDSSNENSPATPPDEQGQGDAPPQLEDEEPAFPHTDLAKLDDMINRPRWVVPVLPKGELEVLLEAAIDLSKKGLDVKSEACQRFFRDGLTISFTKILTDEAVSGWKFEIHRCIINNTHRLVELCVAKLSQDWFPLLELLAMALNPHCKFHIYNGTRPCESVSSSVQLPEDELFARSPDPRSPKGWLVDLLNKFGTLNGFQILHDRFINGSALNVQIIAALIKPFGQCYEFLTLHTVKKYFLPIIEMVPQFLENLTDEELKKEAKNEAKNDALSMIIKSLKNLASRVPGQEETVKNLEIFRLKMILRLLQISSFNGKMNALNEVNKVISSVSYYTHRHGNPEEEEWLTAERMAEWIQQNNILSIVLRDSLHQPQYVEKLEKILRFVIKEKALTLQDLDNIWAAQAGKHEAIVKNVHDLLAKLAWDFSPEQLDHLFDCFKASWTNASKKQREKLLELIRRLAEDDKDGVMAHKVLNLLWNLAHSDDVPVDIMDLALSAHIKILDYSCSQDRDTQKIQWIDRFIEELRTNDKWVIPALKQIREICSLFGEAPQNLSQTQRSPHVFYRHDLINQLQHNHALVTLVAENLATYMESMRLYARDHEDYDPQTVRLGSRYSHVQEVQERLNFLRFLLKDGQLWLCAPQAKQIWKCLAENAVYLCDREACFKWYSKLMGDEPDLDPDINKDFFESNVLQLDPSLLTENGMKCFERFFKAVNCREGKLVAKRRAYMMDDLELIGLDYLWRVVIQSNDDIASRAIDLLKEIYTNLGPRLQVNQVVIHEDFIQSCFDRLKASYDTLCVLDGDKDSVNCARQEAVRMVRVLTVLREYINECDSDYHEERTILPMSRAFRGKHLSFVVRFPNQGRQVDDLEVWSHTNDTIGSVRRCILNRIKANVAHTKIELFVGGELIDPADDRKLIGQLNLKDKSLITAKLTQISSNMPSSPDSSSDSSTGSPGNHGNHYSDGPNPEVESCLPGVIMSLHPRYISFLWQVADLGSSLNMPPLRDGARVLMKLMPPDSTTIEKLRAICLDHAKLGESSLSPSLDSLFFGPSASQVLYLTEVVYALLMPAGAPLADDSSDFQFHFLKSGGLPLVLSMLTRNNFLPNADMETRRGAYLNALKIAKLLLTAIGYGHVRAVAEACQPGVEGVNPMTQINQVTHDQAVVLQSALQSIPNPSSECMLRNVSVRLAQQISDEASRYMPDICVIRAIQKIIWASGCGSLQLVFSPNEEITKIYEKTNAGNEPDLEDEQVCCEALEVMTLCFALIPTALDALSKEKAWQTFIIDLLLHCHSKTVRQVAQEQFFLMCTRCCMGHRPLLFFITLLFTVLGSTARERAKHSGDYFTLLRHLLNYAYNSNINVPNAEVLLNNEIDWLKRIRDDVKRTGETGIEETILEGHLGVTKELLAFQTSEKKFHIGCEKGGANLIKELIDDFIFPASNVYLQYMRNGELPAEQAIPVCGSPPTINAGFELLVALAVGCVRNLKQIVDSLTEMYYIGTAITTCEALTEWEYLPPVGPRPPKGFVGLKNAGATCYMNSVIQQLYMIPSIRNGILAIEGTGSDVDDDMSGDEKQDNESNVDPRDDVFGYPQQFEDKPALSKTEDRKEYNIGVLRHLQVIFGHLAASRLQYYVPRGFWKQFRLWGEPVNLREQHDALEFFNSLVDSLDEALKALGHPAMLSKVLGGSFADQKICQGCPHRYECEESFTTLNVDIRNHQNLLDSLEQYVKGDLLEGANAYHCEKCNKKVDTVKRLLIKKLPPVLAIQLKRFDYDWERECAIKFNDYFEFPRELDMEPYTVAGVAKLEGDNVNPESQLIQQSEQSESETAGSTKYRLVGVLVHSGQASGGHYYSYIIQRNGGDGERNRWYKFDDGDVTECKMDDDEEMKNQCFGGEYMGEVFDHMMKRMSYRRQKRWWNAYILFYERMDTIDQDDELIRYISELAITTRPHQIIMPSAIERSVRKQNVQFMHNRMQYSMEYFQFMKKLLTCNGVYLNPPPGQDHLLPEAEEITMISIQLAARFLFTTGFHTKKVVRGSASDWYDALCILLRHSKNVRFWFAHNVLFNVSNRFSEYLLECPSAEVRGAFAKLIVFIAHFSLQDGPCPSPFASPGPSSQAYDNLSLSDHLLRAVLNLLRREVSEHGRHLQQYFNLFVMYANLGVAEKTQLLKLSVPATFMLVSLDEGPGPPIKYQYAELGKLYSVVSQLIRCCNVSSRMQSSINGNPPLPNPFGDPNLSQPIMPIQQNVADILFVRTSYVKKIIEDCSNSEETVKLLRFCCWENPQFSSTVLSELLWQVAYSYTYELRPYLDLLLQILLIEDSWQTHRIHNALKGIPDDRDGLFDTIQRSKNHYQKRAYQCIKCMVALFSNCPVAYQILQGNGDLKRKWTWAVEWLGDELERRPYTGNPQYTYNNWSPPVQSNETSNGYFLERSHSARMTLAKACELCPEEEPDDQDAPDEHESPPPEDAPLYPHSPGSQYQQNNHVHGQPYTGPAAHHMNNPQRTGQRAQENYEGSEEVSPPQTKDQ
Chain of USP46 (P62068 whole entry): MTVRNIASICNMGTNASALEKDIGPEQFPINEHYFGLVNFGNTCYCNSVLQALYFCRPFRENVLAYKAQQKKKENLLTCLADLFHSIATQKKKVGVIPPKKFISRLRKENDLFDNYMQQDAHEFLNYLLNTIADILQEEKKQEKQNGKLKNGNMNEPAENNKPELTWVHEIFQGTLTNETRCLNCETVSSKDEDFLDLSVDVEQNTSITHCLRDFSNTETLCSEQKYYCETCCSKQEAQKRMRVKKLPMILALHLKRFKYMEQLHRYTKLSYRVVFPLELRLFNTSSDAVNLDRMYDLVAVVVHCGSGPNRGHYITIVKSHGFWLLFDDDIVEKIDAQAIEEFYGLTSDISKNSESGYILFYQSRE

O=C(CCl)N1CCC(C(O)c2ccc(F)cc2)CC1 (stereo not given)
inactive: [1] 0.365 | [2] 0.252 | [3] -0.324 | [4] 0.00604 | [5] 0.131 | [6] -0.000277 | [7] -0.0695 | [8] 0.0961 | [9] 0.23 | [10] 0.0841
